Screening data: PubChem BioAssay, National Center for Advancing Translational Sciences (NCATS)
aSyn rescue: qHTS of alpha-syn Inhibitors; Potency, µM (titrated, usually from 46.1 µM), without a hit: at the highest dose growth rescue (activation), actives largely listed as activators; Yeast expressing alpha-synuclein, growth rescue, BacTiter-Glo, 24 h; actives 0.14% (n = 370,000); note: % of control where 0% means no effect; nearly all actives have a fitted effect of over 65% in size
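Screening used galactose-induced yeast with toxic alpha-synuclein levels, exposed to compound for 24 hr at 30 deg C. Cell growth, read with BacTiter-Glo luminescence, gave the measured signal.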
TDP43 rescue: qHTS of TDP-43 Inhibitors | actives 1.8% (n = 410,000) | TDP-43 expressing yeast growth rescue, BacTiter-Glo, 24 h | Potency, µM (doses to about 46.1 µM), for the others: at the highest dose growth rescue (activation), actives largely listed as activators | AID 652104, 2013; note: % of control where 0% means no effect; nearly all actives have a fitted effect of over 50% in size
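Growth rescue of TDP-43-toxic yeast measured as ATP luminescence (BacTiter-Glo). Cells grown to mid-log in raffinose, induced in galactose at OD600=0.02, exposed to compound 24 hr at 30 deg C.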
Abeta yeast res: qHTS for compounds that reverse cellular toxicity of Amyloid beta (A-beta) peptide in yeast: Primary Screen; yeast expressing A-beta42, growth rescue, OD600, 48 h; response scale: 0% DMSO, 100% iron-clioquinol control; Potency, µM (series often up to 46.1 µM), actives largely listed as activators; actives 0.063% (n = 410,000); AID 1347071, 2019; note: nearly all actives have a fitted effect of over 55% in size
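Yeast A-beta toxicity model in growth medium with pinned compounds, 48 h at 30 C; growth read as absorbance at 600 nm. Normalized to FeCl3/clioquinol equimolar mix (positive) and DMSO (negative).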
FUS yeast rescue: qHTS for Suppressors of FUS Proteinopathy: Primary screen using FUS-linked yeast assay; S. cerevisiae FUS-expressing, growth rescue, OD600, 24 h; Potency, µM (titrated, usually from 76.6 µM), usual class: activators; actives 0.24% (n = 390,000);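 note: plate controls were DMSO vehicle for no effect and reference control for full effect; nearly all actives have a fitted effect of over 55% in size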
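Yeast FUS proteinopathy model; galactose-induced FUS (2%), starting OD 0.005. Cpds in dilution series, 24hr, 30C, 99% humidity. Abs 600 nm growth. Pos ctrl CP55940 (top 92uM final); neg ctrl DMSO.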
Active calls of the source: *; i = inactive; ? = inconclusive; / = not tested or not shown; [ ] = dose if it differs, or a comment. Shown are actives, neighbours in structure and some others; about 2.1% of the full set was active somewhere. Calls come from the whole dose curve; as a rule, active = well fitted curve in the direction sought with a large enough effect; inconclusive = small, poorly fitted or top-dose-only effect, or another doubt; inactive = no such curve, though single readings can be large; an effect the other way counts as inactive or inconclusive. Potency is the fitted concentration of half-maximal effect.

SMILES	aSyn rescue	TDP43 rescue	Abeta yeast res	FUS yeast rescue
CCOc1nc(Nc2ccc(OC)c(Cl)c2)nc(OCC)n1	2%	14µM*	i	i
CC(C)c1ccc(NC(=O)CSC2=Nc3ccccc3C3=NC(CC(=O)NCc4cccs4)C(=O)N23)cc1 (stereo not drawn)	/	?	13µM*	i
Cc1ccc(/C(N)=N/OC(=O)N2CCOCC2)cc1	-12%	8%	i	i
Nc1nc(-c2cc(Cl)cc(Cl)c2OC(F)F)cs1	2%	16µM*	i	i
CCCCc1c(-c2cccc(F)c2)ncn1CCc1ccccc1OC	5%	0%	i	i
CC(C)(C)NC(=S)Nc1ccc(Nc2ccccc2)cc1	-15%	10%	?	i
COC(=O)C1=NN(C(=O)c2ccc(Cl)cc2)C(O)(c2ccccc2)C1 (stereo not drawn)	20µM*	27%	i	i
Cc1cc2c(c(C)c1Cl)C(c1ccc3c(c1)OCO3)CC(=O)O2 (stereo not drawn)	15%	22µM*	?	?
COc1ccc(-c2noc(CN(C(=O)C(C)Oc3ccc(C)cc3)C(C)C)n2)cc1 (stereo not drawn)	/	35µM*	i	i
COc1ccc(-c2oc3cc(OC)c(O)c(OC)c3c(=O)c2OC)cc1O	-1%	22µM*	i	i
O=C(COC(=O)/C=C/c1ccc(Cl)cc1)NC1CCCCCC1	-1%	11%	i	i
Cc1cc(C)cc(Cn2ncc(Cl)c(Cl)c2=O)c1	1%	18µM*	i	/
CCCCCNC1=CC(=O)CC(c2ccccc2)C1 (stereo not drawn)	0%	-8%	i	i
CCS(=O)(=O)NCCc1csc(-c2ccccc2)n1	-2%	-7%	i	i
Cc1csc(NC(=O)C(C)Oc2ccc(Br)cc2)n1 (stereo not drawn)	-16%	35µM*	i	i
CCOc1ccc2cc(/C=C/C(=O)c3ccco3)c(Cl)nc2c1	-1%	7.9µM*	i	i
COc1ccccc1Cc1c(-c2ccco2)nc2c(C)cc(Br)cn12	-71%	?	i	i
CCS(=O)(=O)c1ncc(Cl)c(C(=O)N2CCN(c3cccc(Cl)c3)CC2)n1	/	13µM*	i	i
Cc1ccc2nsnc2c1S(=O)(=O)N1CCN(C(=O)C2CCCO2)CC1 (stereo not drawn)	22µM*	?	i	i
O=C(CCl)N1c2ccccc2Oc2ccc3ccccc3c21	-43%	?	i	?
CCOC(=O)c1c(NC(=O)CSc2cn(CCNC(=O)c3ccccc3OC)c3ccccc23)sc2c1CCC2	/	1%	i	i
CC(C)(C)c1ccc(C2=CC(c3ccccc3)n3ncnc3N2)cc1 (stereo not drawn)	-7%	23%	i	i
CCN(CC)c1ccc2c(Cl)c(Br)c(=O)oc2c1	18%	20µM*	i	i
CCOc1ccc(C(c2c(O)cc(C)n(Cc3ccco3)c2=O)N2CCN(C)CC2)cc1 (stereo not drawn)	/	14%	i	i
CC12CCC(=O)N1C(C(=O)Nc1nc(-c3ccccc3Cl)cs1)CS2 (stereo not drawn)	7%	10µM*	i	i
SMILES	aSyn rescue	TDP43 rescue	Abeta yeast res	FUS yeast rescue
Cc1cccc(NC(=S)NCc2ccc3c(c2)OCO3)c1	-1%	18µM*	i	i
O=C(CSc1ncnc2sccc12)NCc1ccc2c(c1)OCO2	?	16µM*	i	i
NC(=O)[C@H]1CC2(CC(c3cccc(NC(=O)CC(c4ccccc4)c4ccccc4)c3)=NO2)CN1C(=O)CC(c1ccccc1)c1ccccc1 (stereo partly drawn)	0%	0%	i	?
O=S(=O)(NCCOc1ccccc1Cl)c1ccc2oc3ccccc3c2c1	?	19%	i	i
COc1ccc(Cl)cc1NC(=O)NCC1CCN(C(=O)OC(C)(C)C)CC1	-11%	-12%	i	32µM*
CCCCOC(=O)c1ccc(OC(=O)c2cccnc2)cc1	4%	13µM*	i	i
CC1(C(=O)NCCc2ccccc2)Cc2c(-c3ccc4c(c3)OCO4)ccnc2O1 (stereo not drawn)	-1%	21%	i	i
CCOC(=O)C1=CCN(S(=O)(=O)c2ccccc2F)C1c1ccc(C)cc1 (stereo not drawn)	2%	0%	i	i
N#CC1=C2CCCCC2(O)NC1=O (stereo not drawn)	2%	19%	i	i
CCOC(=O)C1(C)CCCN1C(=O)c1cccs1 (stereo not drawn)	5%	18%	i	i
Cc1cc(OCc2cc(C(=O)N(C)C3CCOC3)no2)cc(C)c1Cl (stereo not drawn)	11%	13µM*	i	i
CN(C)S(=O)(=O)Oc1ccc(Cl)cc1C(=O)Nc1cccc(C(F)(F)F)c1	0%	15%	i	i
C[C@H]1CN([C@@H](C)CO)C(=O)CCCn2cc(nn2)CO[C@@H]1CN(C)S(=O)(=O)c1ccc2ccccc2c1	3.5µM*	12%	i	i
COCCNC(=S)N/N=C(\C)c1ccc2cc(OC)ccc2c1	-9%	7%	i	i
Cc1cccc(C(C)Nc2ccc([N+](=O)[O-])cn2)c1 (stereo not drawn)	0%	18µM*	i	i
Cc1ccc(S(=O)(=O)CCC(=O)OCc2ccc(Cl)cc2)cc1	13%	25µM*	i	/
O=C(NCc1cccs1)c1cccc2c(-c3cccnc3)coc12	3%	18µM*	i	i
Fc1ccc(C(Nc2ccccn2)c2c[nH]c3ccccc23)cc1 (stereo not drawn)	?	20µM*	?	i
NC(=S)NN=C1CSSC1	2.8µM*	20µM*	?	i
COC(=O)c1cc(S(=O)(=O)NCc2cc(OC)c(OC)c(OC)c2)cn1C	-5%	7%	i	i
CC(Cc1cccs1)NC(=S)Nc1ccc(Cl)cc1 (stereo not drawn)	-18%	-14%[0.397 µM]	?	i
CC1CCN(C(=O)CSc2nc(-c3ccc(C(C)C)cc3)no2)CC1	/	18µM*	i	i
Cc1ccc2nc(NC(=O)CCn3cccc3)sc2c1	12%	17%	i	i
Cc1ccc(NC(=O)NCc2ccccn2)c(C)c1	2%	-3%	i	i
Clc1ccc(-c2nc3c4ccccc4ccn3c2Cc2cccc(Cl)c2)cc1	9%	6%	i	i
COc1ccc(C(=O)NCC2OCCc3ccccc32)c(O)c1 (stereo not drawn)	-12%	14µM*	i	i
COc1ccc(OC)c(CN2C(=O)c3ccccc3C2c2nnnn2-c2ccc3c(c2)OCCO3)c1 (stereo not drawn)	-1%	19%	i	i
Oc1ccc(C[C@H]2CNC(=S)N2CC2CCCN2C[C@H](Cc2ccc(O)cc2)N2C[C@H](Cc3ccc(O)cc3)N(CC3CCCCC3)C2=S)cc1 (stereo partly drawn)	-41%	11µM*	i	?
